About 2,100 (0.66%) of roughly 320,000 compounds were called active. About 53% were inconclusive and are not listed. Calls follow the shape of the dose curve; as a rule, active = well fitted inhibition curve with a large enough effect in the signal ratio, with a control signal flat (not every such curve was filed as active); inconclusive = small, poorly fitted or top-dose-only effect, or effect the other way, or a change in a side signal; inactive = flat fitted curve, though single readings scatter; the % refers to the signal ratio. Many of the other results were omitted from the sample, so actives are more common in it than they were.
experiment: qHTS Assay for Lipid Storage Modulators in Drosophila S3 Cells; conditions: BODIPY lipid droplet fluorescence, 18-24 h, cells fed with added oleic acid; cell number change: measured here: cell count max response; series mostly up to 46.1 µM;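 as to cell number change: cells counted by Cell Tracker Red CMTPX staining in the red channel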; as to lipid storage change, negative = inhibition: % is scaled to controls: 0 for no effect and ±100 for the full control effect
Method in brief: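 Drosophila S3 cells got compounds at several concentrations plus oleic acid (400 uM solution). Laser-scanning cytometry with 488 nm excitation read lipid droplets at 500-530 nm and cells at 575-640 nm. Percent activity was relative to 20 uM Triacsin C.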
Potency is read from the fitted curve at half-maximal effect.

Row | Structure (SMILES) | Potency | cell number change [%] | lipid storage change, negative = inhibition
1 | Cc1ncoc1C(=O)Nc1cccc(Cl)c1C | inactive |  | 
2 | O=S(=O)(NCc1ccccc1)c1ccc(-n2cccn2)cc1 | inactive | -18 | 
3 | CN(Cc1cnn(C)c1)C(=O)c1cc(COc2c(F)cccc2F)on1 | inactive | 16.3 | 
4 | COc1cccc(C(=O)Nc2ccc3ccccc3c2)c1 | inactive | 24 | 
5 | CCOc1ccccc1N(CC(=O)NCC1CCCO1)C(=O)CCC(=O)Nc1cc(C)on1 (stereo not given) | inactive | 6.09 | 
6 | CCOC(=O)[C@H]1[C@H]2COc3ccccc3[C@@H]2N2C(=O)c3ccc(Cl)cc3NC(=O)[C@@]12C | inactive | -18.8 | 
7 | CC1CCCCC1NC(=O)CSc1nc2ccccc2[nH]1 (stereo not given) | inactive | 3.6 | 
8 | CCC(C)(C)NC(=O)C(c1ccc(OC)cc1)N(C(=O)CCC(=O)Nc1cc(C)on1)C1CC1 (stereo not given) | inactive | -1.32 | 
9 | CN(C)c1ccc(C(=O)/C=C/c2cccnc2)cc1 | inactive | -3.58 | 
10 | COc1cc(NC(=O)c2ccc([N+](=O)[O-])o2)ccc1NC(=O)c1ccco1 | 8.2 µM (active) | -26.2 | 
11 | CCOC(=O)c1[nH]c(C)c(C(=O)NC2CCCCCC2)c1C | inactive | -7.97 | 
12 | COc1ccc(C(=O)OCc2cc(C)ccc2C)cc1S(=O)(=O)N1CCCC1 | 0.082 µM (active) | -10.2 | 
13 | Cc1ccc(-c2nn(C)c(=O)c3ccccc23)cc1CNC(=O)/C=C/c1ccccc1 | inactive | -24.2 | 
14 | CCOc1ccc(NC(=O)C2CCN(S(=O)(=O)c3ccc4c(c3)NC(=O)C(C)S4)CC2)cc1 (stereo not given) | 1.03 µM (active) |  | 
15 | O=C(NCc1ccco1)/C(=C/c1cccc(C(F)(F)F)c1)c1nc2ccccc2[nH]1 | inactive | -4.5 | 
16 | CC1CN(C(=O)c2ccccc2OCc2ccc(Cl)cc2Cl)CC(C)O1 (stereo not given) | 0.651 µM (active) | -15 | 
17 | NC(=O)c1ccc(Oc2ccc3c(c2)CCC3)c([N+](=O)[O-])c1 | 2.91 µM (active) | -16.2 | 
18 | CCN(CC)CCCNC(=O)CSc1nc(-c2ccc(F)cc2)cc(C(F)(F)F)n1 | inactive | 4.94 | 
19 | Cc1ccc(S(=O)(=O)NCC(=O)NCC(=O)N2CCC(C)CC2)cc1 | inactive | 27.4 | 
20 | CC1Sc2ccc(S(=O)(=O)NCCc3ccc(Cl)cc3)cc2NC1=O (stereo not given) | inactive |  | 
21 | CC1(C)O[C@H]2CC(=O)OC[C@@]23C1CC(=O)[C@]1(C)C3CC[C@@]2(C)[C@H](c3ccoc3)OC(=O)[C@H]3O[C@]321 (stereo not given in full) | inactive |  | 
22 | CC(=O)N(C)c1ccc(NC(=O)c2ccc([N+](=O)[O-])cc2Cl)cc1 | inactive | 1.5 | 
23 | COC(=O)[C@@]1(Cc2ccc(OC)cc2)[C@H]2c3cc(C(=O)N4CCCC4)n(CCSCCO)c3C[C@H]2CN1C(=O)c1ccccc1 | inactive | 0.624 | 
24 | O=C(CCS(=O)(=O)c1ccc(F)cc1)Nc1nc(-c2ccncc2)cs1 | inactive | -16.7 | 
25 | CC(=O)N(CCCN(C)C)Cc1ccccn1 | inactive | 6.64 | 

Row | Structure (SMILES) | Potency | cell number change [%] | lipid storage change, negative = inhibition
26 | Cc1ccc(C(=O)NCCNC(=O)c2ccco2)cc1C | inactive | 19.6 | 
27 | COc1ccc(NC(=O)C2CCCN2S(=O)(=O)c2ccc(F)cc2)cc1 (stereo not given) |  | -1.12 | -17.7% [at 9.22 µM] (inactive)
28 | COc1ccc(C(=O)OCCc2sc[n+](CC(=O)c3ccccc3)c2C)cc1 | inactive | 15.7 | 
29 | COc1ccc(C)cc1NS(=O)(=O)c1ccc2c(c1)N(C)CCO2 | 20.6 µM (active) | 6.6 | 
30 | CC(C)(C)OC(=O)N/N=C/c1cccc([N+](=O)[O-])c1 | inactive | 14.2 | 
31 | COc1cc(S(=O)(=O)N2CCC(c3nc4ccccc4s3)CC2)ccc1S(=O)(=O)N1CC(C)CC(C)C1 (stereo not given) | inactive | 0.159 | 
32 | O=C(NCc1csc(-c2cccs2)n1)Nc1ccc(C(F)(F)F)cc1 | inactive | -0.569 | 
33 | O=C(Nc1ccccc1Cl)Nc1ccccc1Cl | inactive | -0.979 | 
34 | O=C(O)c1cccc(Nc2ncnc3ccccc23)c1 | 25.9 µM (active) | -4.45 | 
35 | O=C(NCCCN1CCCCC1)c1ccc(CS(=O)c2ccc(F)cc2)o1 (stereo not given) | inactive |  | 
36 | CC(C)n1nc(C(=O)Nc2cccc(S(=O)(=O)NCc3ccco3)c2)c2ccccc2c1=O | inactive | -6.04 | 
37 | CC(=C/c1ccccc1)/C=N/NC(=O)c1ccccn1 | inactive | 10.8 | 
38 | CC(C)(C)OC(=O)NOCC(=O)N(Cc1ccccc1)CC(O)COc1ccccc1 (stereo not given) | 7.31 µM (active) | -1.25 | 
39 | O=C(N=C1SC2CS(=O)(=O)CC2N1CCc1ccccc1)C1CCCCC1 (stereo not given) | inactive |  | 
40 | O=C(O)Cc1sc(Nc2cccc3ccccc23)nc1-c1ccccc1 | 0.092 µM (active) | 25.4 | 
41 | COc1cc(C#N)ccc1OCC(=O)NCc1cccs1 | inactive |  | 
42 | C=CCn1cccc(C(=O)Nc2ccc(SC)cc2)c1=O | 4.11 µM (active) | 16.6 | 
43 | COc1ccc(CNC(=O)c2ccc(N3CCCC3=O)cc2)cc1 | inactive | 23.1 | 
44 | CC1(C)CC(=O)C2=C(C1)OC(N)=C(C#N)C2c1ccsc1 (stereo not given) | inactive |  | 
45 | CCOC(=O)C1=C(C)NC(=O)NC1c1cccc(O)c1 (stereo not given) | 20.6 µM (active) | 0.128 | 
46 | CSc1nc(SCC(=O)NC(c2ccccc2)c2ccccc2)c2c3c(sc2n1)CN(C)CC3 | inactive | 7.96 | 
47 | CCN(CC)S(=O)(=O)c1ccc(N2CCOCC2)c(NS(=O)(=O)c2ccc(C)c(C)c2)c1 | inactive | 16 | 
48 | CC(C)NC(=O)c1ccccc1NC(=O)CS(=O)(=O)Cc1ccccc1 | inactive | 14.5 | 
49 | CCN(CC)CCNC(=O)c1ccccc1C(=O)c1ncc[nH]1 | inactive | -16.6 | 
